A selection: hits, their analogues and other compounds. The true share with any hit is near 4.2%.
CCHF vOTU inh-1 = CCHFV vOTU protease inhibition; Pep-AMC fluorescence; inhibition, % at 11.5 µM; actives 0.55% (n = 370,000); AID 651958; further: 0% = vehicle wells with enzyme and 100% = no enzyme wells
Mtb FBA inh = inhibits M. tuberculosis FBA enzyme. P9WQA3. actives 2.3% (n = 360,000). AID 588726. purified M. tuberculosis FBA, fluorescence read-out. inhibition, % at 1 µM; in the data active means inhibition above about 27%;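 further: 0% = vehicle and 100% = reference inhibitor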
Target sequence (P9WQA3 whole entry, looked up): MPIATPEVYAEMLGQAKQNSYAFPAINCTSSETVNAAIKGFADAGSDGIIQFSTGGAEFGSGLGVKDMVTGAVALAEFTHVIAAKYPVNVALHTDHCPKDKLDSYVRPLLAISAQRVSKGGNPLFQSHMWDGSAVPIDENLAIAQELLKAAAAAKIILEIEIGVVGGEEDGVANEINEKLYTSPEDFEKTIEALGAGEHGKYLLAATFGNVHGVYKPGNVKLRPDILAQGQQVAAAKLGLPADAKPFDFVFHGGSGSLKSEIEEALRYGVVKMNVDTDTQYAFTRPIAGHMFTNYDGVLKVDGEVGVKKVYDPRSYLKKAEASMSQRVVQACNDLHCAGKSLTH
RecA intein inh = Mtb RecA intein splicing inhibition | actives 0.75% (n = 290,000) | inhibition, % (test concentration not listed) | cell-free RecA intein splicing, fluorescence | P9WHJ3; in the data active means inhibition above about 30%;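 further: 0% = vehicle wells and 100% = reference inhibitor control wells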
GDH-TPI inh = GDH-TPI coupled enzyme inhibition counter-screen; GDH-TPI coupled enzyme counterscreen, NADH absorbance; inhibition, % at 4.8 µM; actives 1.2% (n = 360,000); AID 588335;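 further: 0% = DMSO wells and 100% = wells lacking the enzyme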
CCHF vOTU inh-2 = CCHFV vOTU protease inhibition, confirmation; shares compounds with CCHF vOTU inh-1; Recombinant CCHFV vOTU, Pep-AMC fluorescence; inhibition, % at 11.5 µM; actives 17% (n = 1,900)
Active calls of the source: *; . = not tested or not shown. Unless noted, no stated cut-off is given here; in the data, active means inhibition above about 30%; inactive means the rest.

SMILES	CCHF vOTU inh-1	Mtb FBA inh	RecA intein inh	GDH-TPI inh	CCHF vOTU inh-2
CCN(CC)S(=O)(=O)c1cccc(-n2c(O)c(C=Nc3ccccc3C(=O)O)c3ccccc3c2=O)c1	-7.5	4.8	-0.7	1.3	.
CC(Sc1nc(N)cc(=O)[nH]1)C(=O)NNC(=O)c1cccc(Cl)c1 (stereo not given)	7.1	3.3	.	-0.7	.
C=CCOc1ccc(C2NC(=S)NC3=C2CCc2ccccc23)cc1 (stereo not given)	-5.9	2.7	2.0	29.7	.
COc1ccc(-c2c(C)c3cc(O)ccc3oc2=O)cc1OC	-5.9	1.2	-1.7	12.7	.
CC(CCc1ccccc1)NC(=O)c1ccc(NC(=O)c2cccc(Br)c2)cc1 (stereo not given)	11.1	0.6	1.9	10.4	.
CCCc1cc(=O)oc2cc(OCC(=O)N3CCC(C(N)=O)CC3)ccc12	-10.0	26.1	.	10.8	.
CCN(CC)c1ccc(C=Nc2ccc(N(C)C)cc2)c(O)c1	74.1*	-3.0	-2.9	54.0*	-1.8
Cc1ccc(CN(C(=O)C(F)(F)F)C(C(=O)NC2CCCCC2)c2ccco2)cc1 (stereo not given)	29.8*	-0.1	-1.9	-6.1	-6.6
COc1ccc(C(C(=O)NC(C)(C)C)n2c(=O)c(-c3ccco3)nc3ccccc32)cc1 (stereo not given)	11.7	.	.	.	.
O=C(N/N=C/c1ccncc1)c1cc([N+](=O)[O-])cc([N+](=O)[O-])c1	7.7	-2.9	-3.8	10.3	.
CCn1c(C)cc(/C=C2/NC(=O)N(CC(=O)Nc3cccc(C)c3)C2=O)c1C	31.0*	2.1	-6.8	12.2	3.3
COc1c(C)cccc1C(=O)NC(=S)Nc1ccccc1N1CCCC1	50.5*	0.6	-0.5	7.2	23.4
COc1ccc2[nH]c(C)cc(=O)c2c1	3.0	12.8	-2.1	7.0	.
COc1cc(NC(=O)c2cc(=O)[nH]c3ccc(S(=O)(=O)N4CCOCC4)cc23)cc(OC)c1	4.2	3.1	.	6.9	.
C=CCOc1ccc(C(c2c(C(=O)O)[nH]c3ccccc23)c2c(C(=O)O)[nH]c3ccccc23)cc1	51.3*	3.8	12.1	-1.7	-2.4
CC1(C)CC=CC(COC(=O)c2ccccc2C(=O)O)C1 (stereo not given)	-4.6	0.0	.	-4.3	.
Cn1c(=O)c2c(nc(N/N=C/c3cccs3)n2C)n(C)c1=O	22.2	-6.0	-2.5	25.3	.
COC(=O)[C@@]12C[C@@H](CC(=O)NCc3ccc(OC)c(OC)c3)C(=O)N(Cc3ccco3)C1=CCC(C)(C)C2	36.9*	.	.	.	-11.2
CC1Cc2ccccc2N1CC(=O)NC(=O)NC1CCCCC1 (stereo not given)	31.3*	-2.0	1.8	-1.6	-12.9
C=CCNC(=S)N/N=C/c1ccc(C)c([N+](=O)[O-])c1	7.7	-2.4	.	20.3	.
O=[N+]([O-])c1ccccc1N(S(=O)(=O)c1ccccc1)S(=O)(=O)c1ccccc1	3.3	-1.3	.	4.3	.
O=C(Nc1ccc(F)cc1)OCc1cn(Cc2c(F)cccc2F)nn1	-1.9	.	.	.	.
Cc1nn2c(-c3cccnc3)ccnc2c1-c1ccccc1	7.5	0.4	-0.3	4.0	.
Cc1ccc(OCc2cc(C(=O)N(C)Cc3cnn(-c4ccccc4C)c3)no2)cn1	3.7	-1.7	1.9	-6.3	.
COC(=O)/C(=C/Nc1ccc(O)cc1)[N+](=O)[O-]	93.4*	-9.8	-7.7	16.4	-6.7
SMILES	CCHF vOTU inh-1	Mtb FBA inh	RecA intein inh	GDH-TPI inh	CCHF vOTU inh-2
CCCCCNC(=O)C(c1ccc(C(F)(F)F)cc1)n1c(=O)c(-c2ccco2)nc2ccccc21 (stereo not given)	30.7*	.	.	.	-20.3
CCCc1c(-c2cccc(F)c2)ncn1Cc1ccccc1OC	36.8*	.	.	.	7.5
CNC(=S)Nc1ccc(C)cc1	-27.4	-0.3	-3.7	-5.2	.
Cc1ccc2cc(C(c3nnnn3CC3CCCO3)N3CCc4ccccc4C3)c(=O)[nH]c2c1 (stereo not given)	83.8*	-1.4	-4.0	10.3	-0.4
Cc1cc(=O)oc2cc(OCC(=O)OCC(=O)Nc3ccc4ccccc4c3)ccc12	-6.4	25.7	-3.4	11.0	.
CCCCCOc1ccc(NC(=O)CSc2cccc3cccnc23)cc1	4.7	2.5	4.2	-2.0	.
Cc1ccc(/C=N\NC(=O)CN2CCN(S(=O)(=O)c3ccc(Br)cc3)CC2)s1	-0.5	.	.	.	.
Cn1cc(Cc2ccc(C(=O)N3CCN(Cc4ccccc4)CC3)cn2)c2ccccc21	8.2	2.2	.	22.7	.
CCCCCCCCN1CCS(=O)(=O)N(Cc2ccc(C)cc2)C(C(=O)OC)C1 (stereo not given)	29.8*	.	.	.	18.2
CC1=C(C(=O)N(C(C)C)C(C)C)CC(CC(=O)NC(c2ccccc2)c2ccccc2)C(=O)N1Cc1ccc(C(C)(C)C)cc1 (stereo not given)	35.3*	-6.0	.	.	4.5
CCC(c1ccc(OC)cc1)c1cn(C)c2ccccc12 (stereo not given)	3.1	.	.	.	.
